Here are results for 40 molecules from PubChem BioAssay (EPA / NIEHS).

Active and inactive are the calls of the source. The calls were made as follows: active = hit-call score of the fitted dose curve at least 0.9, where 1 is the maximum; inactive = score below 0.9.

The assay is described as follows: ATG_PBREM_CIS: Attagene CIS-FACTORIAL HepG2 Assay for human Phenobarbital-responsive Enhancer Module (PBREM) (AID 2282955). The conditions noted are these: HepG2 PBREM cis-reporter, Attagene multiplexed transcription; actives raise or lower the signal. The method, then: ATG_CIS is a cell-based, multiplexed-readout assay that uses HepG2, a human liver cell line, with measurements taken at 24 hours after chemical dosing in a 24-well plate.ATG_PBREM_CIS is one of 52 assay component(s) measured or calculated from the ATG_CIS assay. It is designed to make measurements of mRNA induction, a form of inducible reporter, as detected with fluorescence intensity signals by Reverse transcription polymerase chain reaction (RT-PCR) and Capillary electrophoresis technology.Data from the assay component ATG_PBREM_CIS was analyzed into 1 assay endpoint. This assay endpoint, ATG_PBREM_CIS, was analyzed with bidirectional fitting relative to DMSO as the negative control and baseline of activity. Using a type of inducible reporter, measures of mRNA for gain or loss-of-signal activity can be used to understand the reporter gene at the transcription factor-level as they relate to the gene NR1I3. Furthermore, this assay endpoint can be referred to as a primary readout, because this assay has produced multiple assay endpoints where this one serves a reporter gene function. To generalize the intended target to other relatable targets, this assay endpoint is annotated to the nuclear receptor intended target family, where the subfamily is non-steroidal.
Human liver HepG2 cells are transiently transfected with multiple reporter transcription units (MRTUs) in 6-well plates using FuGene 6 reagent (Roche; 3 ml FuGene/1 mg DNA). The MRTU constructs are regulated by a cis-regulating element (promoter). […] A major difference between the CIS and TRANS system is that in CIS activities of endogenous TFs are measured, whereas the TRANS assay evaluates changes in activities of exogenous, chimeric NR-Gal4 proteins. […] At the end of 24 hour incubation, total RNA was isolated using TriZol reagent (Invitrogen). The isolated RNA is then reverse-transcribed using oligo(dT) primer and Mo-MLV reverse transcriptase (Invitrogen) with DNAse I (Ambion) treatment for 30 min. The one-tenth of the produced cDNA was amplified by PCR using Taq DNA polymerase (Invitrogen) and two reporter sequence-specific primers. The PCR products were fluorescently labeled by primer extension with 6-arboxyfluorescein (6-FAM) 5'-labeled reporter sequence-specific primer (2 min at 95 C, 20 s at 68 C and 10 min at 72 C) and these products were digested with 5U of HpaI (New England Biolabs) for 2h at 37 C. The fragments were purified using Qiaquick PCR columns (Qiagen), analyzed on an ABI 3130xL genetic analyzer (Applied Biosystems) with peak positions identified by using a set of X-rhodamine (ROX)-labeled MapMarker1000 molecular weight standards (BioVentures). The raw capillary electrophoresis data was processed using Attagraph software (Attagene).
As to `COC(N)=O`, the outcome was inactive. For the molecule `CCCCN(CCCC)SN(C)C(=O)Oc1cccc2c1OC(C)(C)C2`, the result was inactive. `O=NN1CCCC1`: the result was inactive. As to `FC(F)(F)c1ccc(Cl)cc1`, the outcome was inactive. Still for that read-out and setting: under `CCOP(=S)(NC(C)C)Oc1ccccc1C(=O)OC(C)C` (stereo not given) stands “inactive”; under `O=C(O)C(F)(F)OC(F)(F)C(F)(F)OC(F)(F)C(=O)O`, “inactive”.

In the case of `CC(C)Nc1ccc(Nc2ccccc2)cc1`, the result was inactive. Regarding `CCCCc1ccc(O)cc1`, the result was inactive.

In the case of `O=C(O)C(F)(OC(F)(F)C(F)(F)C(F)(F)F)C(F)(F)F` (stereo not given), the result was inactive. `CCOC(=O)c1ccccc1C(=O)OCC`: the outcome was inactive. On the same count and under the same terms, under `O=P(OCC(Br)CBr)(OCC(Br)CBr)OCC(Br)CBr` (stereo not given) stands “inactive”; under `CN(C)C(=O)Cl`, “inactive”; under `COCCOCCO`, “inactive”. Consider `CCOP(=S)(OCC)SCSc1ccc(Cl)cc1`, for which the concentration at half-maximal activity (AC50) (usually the concentration giving half of the maximal activity seen) is 5.81 µM (active).

`CCOC(=O)c1ccccc1N`: the outcome was inactive. Turning to `OCC(F)(F)OC(F)(F)C(F)(F)OC(F)(F)CO`, the result was inactive.

Take `O=c1[nH]c2ccccc2c(=O)o1`: the result was inactive. As for `Clc1ccc(Oc2ccccc2)cc1`, the result was inactive. Regarding `N#Cc1cc([N+](=O)[O-])ccc1N`, the result was inactive.

With `CCCCOCC1CO1` (stereo not given), the result was inactive.

For the molecule `Cn1[nH]nnc1=S`, the result was inactive. On to `O=C(O)C(F)(F)C(F)(F)C(=O)O`, for which the result was inactive. Still for that read-out and setting: under `CC1=C(C(=O)Nc2ccccc2)S(=O)(=O)CCO1` stands “inactive”; under `CCOP(=O)(O)C(N)=O`, “inactive”.

Consider `C=C(C)C(=O)OCC1CO1` (stereo not given), for which the outcome was inactive. Regarding `NC(=O)C(F)(F)C(F)(F)F`, the outcome was inactive. Consider `O=C(O)C1C(C(=O)O)C2(Cl)C(Cl)=C(Cl)C1(Cl)C2(Cl)Cl` (stereo not given), for which the result was inactive. For the molecule `N#Cc1ccc(O)cc1`, the outcome was inactive. `COP(N)(=S)OC`: the result was inactive.

With `COC(=O)C(F)(F)C(F)(F)OC(F)(C(F)(F)F)C(F)(F)OC(F)=C(F)F` (stereo not given), the result was inactive. The same measure, in the same setting: under `COP(=O)(O)OC` stands “inactive”; under `C/C(=N\NC(=O)Nc1cc(F)cc(F)c1)c1ncccc1C(=O)O`, “inactive”; under `CC(C)(C)OOC(C)(C)C`, “inactive”. As for `CCCN(CCC)c1c([N+](=O)[O-])cc(C(C)C)cc1[N+](=O)[O-]`, the outcome was inactive. On the same count and under the same terms, under `NNC(N)=S` stands “inactive”; under `O=C(CBr)OCc1ccccc1`, “inactive”; under `ClC(Cl)(Cl)c1ccccc1`, “inactive”.

For the molecule `[N-]=[N+]=[N-]`, the outcome was inactive. On to `CC(C)(C)N(NC(=O)c1ccc(Cl)cc1)C(=O)c1ccccc1`, for which the outcome was inactive. Take `CC1(C)CN=C(NN=C(/C=C/c2ccc(C(F)(F)F)cc2)/C=C/c2ccc(C(F)(F)F)cc2)NC1`: the outcome was inactive.
